Consider 38 molecules from PubChem BioAssay (Tox21).

SMILES strings stand for the structures. Records with an inconclusive call do not appear. Active and inactive are the calls of the source. The call rests on the fitted dose curve; in most records, active means well fitted cell-killing curve with a large enough effect in the repeat runs; inconclusive means weak or mixed curves, or effect the other way; inactive means flat fitted curve, though single readings scatter.

The test is described as follows: qHTS assay to identify small molecule antagonists of the estrogen receptor alpha (ER-alpha) signaling pathway using the BG1 cell line in the presence of 0.1 nM 17-beta-estradiol - cell viability counter screen (AID 1259241). Further: nearly all actives have a fitted effect of over 40% in size. The following applies: VM7Luc4E2 (BG1) viability, CellTiter-Fluor protease, 22 h, 0.1 nM estradiol agonist added; series mostly up to 92.4 µM. The method, boiled down:
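VM7Luc4E2 cells (endogenous full-length ER-alpha, 4xERE-luciferase), cultured 5 days in charcoal-stripped serum, exposed to compounds with 0.1 nM 17beta-estradiol (final) for 22 hr at 37C. Viability read in same wells as live-cell protease fluorescence after 30 min.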
(In general: Quantitative high-throughput screening tests each substance at several concentrations.)
Take `CNC(=O)Oc1ccccc1C1OCCO1`: the result was inactive.

Turning to `N#CC(Cl)(Cl)Cl`, the outcome was inactive.

Take `Nc1cc2c3c(c1)C(c1ccccc1)=N[C@@H](NC(=O)c1cccnc1)C(=O)N3CC2`: the outcome was inactive.

As to `C#CCN1C(=O)COc2cc(F)c(N3C(=O)C4=C(CCCC4)C3=O)cc21`, the result was inactive.

As to `CCCCOC(=O)[C@@H](C)Oc1ccc(Oc2ccc(C#N)cc2F)cc1`, the outcome was inactive.

For `CCOC(=O)C1(c2ccccc2)CCN(CCc2ccc(N)cc2)CC1`, the outcome was inactive.

As for `ClCC(Cl)(Cl)Cl`, the outcome was inactive.

Consider `CC(Oc1ccc(Oc2ncc(C(F)(F)F)cc2Cl)cc1)C(=O)O` (stereo not drawn), for which the outcome was inactive.

In the case of `Cc1ncsc1CCCl`, the outcome was inactive.

For `CCN(Cc1ccc(Cl)nc1)/C(=C/[N+](=O)[O-])NC`, the result was inactive.

`C[C@]12CC[C@H]3[C@@H](CC=C4C[C@@H](O)CC[C@@]43C)[C@@H]1CC[C@@H]2O`: the result was inactive.

Consider `NC1=NC(=O)C(c2ccccc2)O1` (stereo not drawn), for which the outcome was inactive.

Take `Cc1cccc(C#N)c1`: the result was inactive.

As to `Clc1ccccc1N1CCNCC1`, the result was inactive.

`COP(=S)(OC)Oc1c(Cl)cc(C)cc1Cl`: the outcome was inactive.

As for `CN1CCC(N(Cc2ccccc2)c2ccccc2)CC1`, the result was inactive.

With `CC(C)CC#N`, the result was inactive.

Turning to `CN1C[C@@H](NS(=O)(=O)N(C)C)C[C@@H]2c3cccc4c3c(cn4C)C[C@H]21`, the result was inactive.

In the case of `CCN(CC)C(C)C(=O)c1ccccc1` (stereo not drawn), the outcome was inactive.

As to `CNC(=O)Oc1cccc(C(C)C)c1`, the outcome was inactive.

For `CC(=O)CCc1ccc2c(c1)OCO2`, the outcome was inactive.

On to `O=NN1CCN(N=O)CC1`, for which the result was inactive.

Take `C=C(C)[C@@H]1CC=C(C=O)CC1`: the result was inactive.

Take `CNC(=O)Oc1c(C(C)(C)C)cc(C)cc1C(C)(C)C`: the result was inactive.

Turning to `CCC1(c2ccccc2)C(=O)NC(=O)NC1=O`, the outcome was inactive.

As to `OCCBr`, the outcome was inactive.

Take `BrCCCCCCBr`: the result was inactive.

On to `CCCCCCBr`, for which the result was inactive.

As to `Fc1cc(Br)ccc1CBr`, the result was inactive.

Regarding `Cc1cnc[nH]1`, the result was inactive.

For the molecule `NC(=O)O`, the outcome was inactive.

Take `CCOP(=S)(OCC)SCSc1ccc(Cl)cc1`: the result was inactive.

In the case of `CC1CCC(=O)O1` (stereo not drawn), the result was inactive.

Consider `ClC(Cl)Br`, for which the result was inactive.

`[O]=[Cd]`: the outcome was inactive.

Consider `Clc1cccc(N2CCNCC2)c1`, for which the result was inactive.

For `c1cc2c(c(N3CCNCC3)c1)OCCO2`, the outcome was inactive.

`CC(=O)CC(c1ccc(Cl)cc1)c1c(O)c2ccccc2oc1=O` (stereo not drawn): the outcome was inactive.
